A selection: hits, their analogues and other compounds. The true share with any hit is near 1.7%.
TrxR1 inh = rat TrxR1 inhibition | Potency, µM (series often up to 114 µM), inactives show top-dose activity change, negative = inhibition, actives largely listed as inhibitors | recombinant rTrxR1, NADPH fluorescence consumption, selenite substrate | 1% of 390,000 active | O89049 | AID 588453; also: % is scaled to controls: 0 for no effect and ±100 for the full control effect; nearly all actives have a fitted effect of over 65% in size
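Rat TrxR1 (90 nM in the dispensed reagent) was pre-reduced with 400 uM NADPH for 5 min at room temperature, then incubated with compound for 15 min. After 400 uM selenite was added, NADPH fluorescence (Ex 340/Em 450 nm) was followed for 8 min.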
Glioma ERSR ind = inducers of ER stress response in human glioma cells | U87-MG GRP78 promoter luciferase reporter, 16 h | Potency, µM, for inactives: at the highest dose activation, hits mostly activators | 0.02% of 420,000 active | AID 602332; also: series mostly up to about 76 µM; % of control where 0% means no effect; nearly all actives have a fitted effect of over 35% in size
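Stably transfected U87-MG human glioma cells carrying a GRP78-based luminescent sensor were seeded at 1000 cells/well, pin-dosed with compounds and incubated 16 h. Luciferase reagent was then added, and end-point luminescence was read after 10 min at room temperature.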
ALOX12 inh = ALOX12 (human) lipoxygenase inhibition | AID 1671190 | purified 12hLO, xylenol orange hydroperoxide absorbance | Potency, µM (doses to about 108 µM), without a hit: top-dose activity change, negative = inhibition, actives largely listed as inhibitors | 1.1% of 580,000 active | P18054; also: % is scaled to controls: 0 for no effect and ±100 for the full control effect
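Purified human 12hLO at 150 nM in 25 mM Hepes, 0.01% Triton X-100, pH 7.0, preincubated 15 min at room temperature with compound. Reaction started with 40 uM arachidonic acid, 30 min at room temperature. Hydroperoxide measured by Fe-xylenol orange, 573/405 nm absorbance ratio.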
TrxR1 substrate = rat thioredoxin reductase 1 substrate activity. O89049. 0.01% of 390,000 active. Potency, µM (doses to about 114 µM), without a hit: at the highest dose activity change, negative = substrate turnover. AID 588456. purified TrxR1 substrate turnover, NADPH consumption readout; also: % is scaled to controls: 0 for no effect and ±100 for the full control effect; nearly all actives have a fitted effect of over 50% in size
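Rat TrxR1, dispensed at 90 nM, was prereduced with 400 uM NADPH (final) for 5 min at ~22 deg C, then incubated with compound 15 min before 400 uM selenite. A first-read NADPH fluorescence drop versus no-compound background flagged substrates.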
Anesthetic bind = binds horse apoferritin like a general anesthetic. apoferritin/1-aminoanthracene competitive binding, fluorescence. Potency, µM (top dose mostly 77.5 µM), inactives show top-dose activity change, negative = displacement, usual class: inhibitors. 0.074% of 350,000 active; also: % is scaled to controls: 0 for no effect and ±100 for the full control effect; nearly all actives have a fitted effect of over 20% in size
Target sequence (P02791 2-175 limits assumed): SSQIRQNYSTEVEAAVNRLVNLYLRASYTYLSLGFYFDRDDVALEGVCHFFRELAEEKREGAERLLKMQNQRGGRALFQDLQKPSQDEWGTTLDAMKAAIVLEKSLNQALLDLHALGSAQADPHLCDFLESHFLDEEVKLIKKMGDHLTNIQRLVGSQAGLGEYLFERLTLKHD
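10 uM apoferritin + 50% sat. 1-AMA, PBS; cpd 10 min RT; Ex380/Em535 endpoint; normalized to free probe vs complex; 4-param Hill fit; propofol titration as pos. ctrl.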
mIDH1 inhibitor = inhibitors of human mutant IDH1 R132H. AID 602179. IDH1-R132H enzyme, NADPH consumption, diaphorase/resazurin fluorescence. 0.093% of 390,000 active. Potency, µM (highest dose often 76.6 µM), inactives show at the highest dose activity change, negative = inhibition, hits mostly inhibitors; also: % is scaled to controls: 0 for no effect and ±100 for the full control effect; nearly all actives have a fitted effect of over 65% in size
Target sequence (O75874 whole entry R132H, stated change not applied): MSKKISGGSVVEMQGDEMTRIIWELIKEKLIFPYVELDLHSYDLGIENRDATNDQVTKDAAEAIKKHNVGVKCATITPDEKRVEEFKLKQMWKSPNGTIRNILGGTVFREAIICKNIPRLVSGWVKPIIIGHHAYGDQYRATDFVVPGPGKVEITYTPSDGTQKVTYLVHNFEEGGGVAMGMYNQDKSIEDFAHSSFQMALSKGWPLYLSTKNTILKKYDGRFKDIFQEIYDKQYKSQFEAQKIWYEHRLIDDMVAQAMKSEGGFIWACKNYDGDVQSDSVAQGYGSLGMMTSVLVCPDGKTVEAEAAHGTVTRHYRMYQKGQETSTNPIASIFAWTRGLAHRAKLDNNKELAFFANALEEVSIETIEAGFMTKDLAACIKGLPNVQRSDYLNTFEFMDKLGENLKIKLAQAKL
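IDH1-R132H (0.5 ug/mL) preincubated 30 min with compound, then NADPH (0.016 mM) and alpha-KG (2 mM) added; 80 min at RT, pH 7.5. Remaining NADPH coupled via diaphorase/resazurin to fluorescence (540/590 nm); concentration-response curves normalized to no-enzyme control.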
* hit, by the source's call; ? = inconclusive; nt = no result shown; [ ] = another dose, or the depositor's remark. Calls follow the shape of the dose curve; as a rule, active = well fitted curve in the direction sought with a large enough effect; inconclusive = small, poorly fitted or top-dose-only effect, or another doubt; inactive = no such curve, though single readings can be large; an effect the other way counts as inactive or inconclusive. Potency is read from the fitted curve at half-maximal effect.

SMILES	TrxR1 inh	Glioma ERSR ind	ALOX12 inh	TrxR1 substrate	Anesthetic bind	mIDH1 inhibitor
O=c1oc2ccc(Br)cc2cc1S(=O)(=O)c1ccccc1	nt	nt	7%	nt	nt	nt
CCOC(=O)c1c(C)n(S(=O)(=O)c2ccc(C)cc2)c2ccc(O)c(C(=O)O)c12	3%	0%	56µM*	-5%	-3%	-9%
COc1ccccc1Nc1nc(-c2ccc3c(c2)CCC(=O)N3)cs1	nt	nt	10µM*	nt	nt	nt
CN1/C(=C/c2cccc[n+]2CCO)Sc2ccccc21	23%[57.1 µM]	-4%	45µM*	15%	-17%	2%
O=C(O)CCCN1C(=O)/C(=C/C=C/c2ccco2)SC1=S	35µM*	-15%	?	-23%	4%	14%
COc1ccc2nc(N3C(=O)C(O)=C(C(=O)c4ccco4)C3c3ccc(OC)c(OC)c3)sc2c1 (centres undefined)	nt	-3%	40µM*	nt	nt	10%
Cc1ccc(-n2c(SCC(=O)O)nc3c(sc(=S)n3-c3ccc(C)c(C)c3)c2=O)cc1	-8%	?	0%	-7%	-9%	5%
Cc1ccc(Cl)cc1NC(=O)NCCCN(C)CC(F)(F)F	nt	nt	12%	nt	nt	nt
N#C/C(=C/c1cccc(O)c1)C(=O)c1c[nH]c2cc(F)ccc12	nt	nt	16µM*	nt	nt	nt
CC(=O)N1CCC(O)(c2csc(CN3CCc4ccccc4C3)n2)CC1	nt	nt	18%[176 µM]	nt	nt	nt
O=Cc1c(Cl)nc2ccccn2c1=O	18µM*	-13%	5%	21%	-12%	5%
COc1cc2c(cc1OC)C(CCc1ccccc1)=NCC2	89µM*	-3%	294%	369%	258%	0%
CCN=c1scc(C)n1/N=C/c1cc(Br)c(O)c(Br)c1	16%[57.1 µM]	10%	25µM*	4%[57.1 µM]	-8%	-1%
CC(C)[C@@H](N)C(=O)N1CCC(n2nccc2NC(=O)c2cccc(F)c2)CC1	nt	nt	-4%	nt	nt	nt
C/C=C\C=C/C(=O)Nc1cccc(C2=NOC3(C2)C[C@@H](C(N)=O)N(C(=O)/C=C/C=C\C)C3)c1 (some centres undefined)	7.1µM*	-3%	nt	12%[57.1 µM]	-3%	-8%
CCN(CC1CCOCC1)C(=O)C1(Oc2ccc(C)cc2)CCNCC1	nt	nt	42%	nt	nt	nt
Cc1ncsc1CN1CCc2nn(C)c(=O)n2CC1	nt	nt	32%	nt	nt	nt
COC(=O)c1ccccc1NC(=O)c1noc2c1CSc1ccccc1-2	14µM*	-4%	-6%	-4%	-9%	0%
COc1cc(-c2cc(C)c3c(OC)ccc(OC)c3n2)cc2c1OCCN(Cc1cn(C)nc1C)C2	nt	-2%	-4%	nt	nt	nt
COC(=O)CCCC[C@H]1SC[C@@H](N)[C@H]1N	nt	nt	43%	nt	nt	nt
O=C(CCNc1cccc(F)c1)c1cccc([N+](=O)[O-])c1	6.3µM*	-12%	-4%	-3%[57.1 µM]	?	2%
Clc1ccc(Sc2ccc3nnnn3n2)cc1	nt	nt	14%	nt	nt	nt
Cc1ccccc1NC(=O)C1CCN(S(=O)(=O)c2c(C)noc2/C=C/c2ccco2)CC1	-22%	-1%	0%	-11%	-10%	0%
Cc1cccc(N2CCN(C(=O)c3ccc4c(c3)NC(=O)C(CSCc3cccc(F)c3)N4)CC2C)c1 (centres undefined)	11%	-5%	22µM*	-1%	?	14%
COc1cccc(OC)c1C(=O)Nc1ccc(-c2nc3cc(C)ccc3o2)cc1	nt	nt	-38%	nt	nt	nt
SMILES	TrxR1 inh	Glioma ERSR ind	ALOX12 inh	TrxR1 substrate	Anesthetic bind	mIDH1 inhibitor
O=C(COc1ccc(F)cc1)c1c(O)cc(O)cc1O	7.1µM*	-1%	-21%	-10%	-2%	-4%
O=c1c(-c2ccco2)[n+]([O-])c2ccccc2n1OCc1ccccc1	?	-7%	40µM*	0%[57.1 µM]	-6%	15%
O=C(CSc1ccc(-c2ccco2)nn1)N1CCCC1	45µM*	-4%	-18%	2%	-5%	-11%
O=C(Cn1cc(C2CCCNC2)nn1)N1CCCC1 (centres undefined)	nt	nt	26%	nt	nt	nt
COC(=O)c1c(C)sc(-c2c(-c3ccc(F)cc3)[nH]c3[nH]c(=O)[nH]c(=O)c23)c1O	-11%	nt	45µM*	-10%	?	nt
CC(=O)c1ccc(NC(=O)CCc2c(C)nn(-c3ccc4nncn4n3)c2C)cc1	7%[57.1 µM]	-2%	-25%	-3%[57.1 µM]	-5%	-17%
CC1(C)OC(=O)C(=Cc2ccc(-c3ccc(Cl)c(C(=O)O)c3)o2)C(=O)O1	?	-5%	-23%	-6%[57.1 µM]	2%	18%
Cc1ccc(C(=O)N2CCC(N3C[C@H](O)C[C@H]3C(=O)NC3CCCCC3)CC2)cn1	nt	nt	42%	nt	nt	nt
COc1ccc(-n2nc(C3CCCN(C(=O)C4CC4)C3)[nH]c2=O)cc1 (centres undefined)	nt	nt	18µM*	nt	nt	nt
O=C(Nc1ncc(Cc2ccc(Cl)cc2)s1)C1=Cc2ccccc2OC1	nt	nt	-27%	nt	nt	nt
Cc1ccc(C2=NOC(=O)/C2=C\c2ccccc2)cc1	4µM*	5%	?	3%	nt	-17%
